ELG1 repair inh = ELG1-dependent DNA repair inhibition; Potency, µM (titrated, usually from 46.1 µM), without a hit: at the highest dose activity change, negative = inhibition, actives largely listed as inhibitors; AID 504467; 2.3% of 330,000 active; HEK293T ELG1-luciferase reporter, luminescence, 16 h; DNA damage induced by 5-fluorouridine; note: % is set by controls: 0 for no effect and ±100 for the full control effect; nearly all actives have a fitted effect of over 55% in size
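Quantitative HTS, concentration-response format. 2,000 cells/well co-treated with 5-fluorouridine and compound, 16 hr in 5% CO2 at 37 °C; ONE-Glo luminescence read after 30 min.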
MCF10A rerep = induces DNA re-replication in MCF 10a normal breast cells; MCF 10A DNA re-replication, Hoechst nuclear intensity, 48 h; Potency, µM (titrated, usually from 46.1 µM), without a hit: at the top dose activity, positive = re-replication, usual class: activators; 2.9% of 350,000 active; AID 624296; note: % of control where 0% means no effect; nearly all actives have a fitted effect of over 50% in size
SW480 rerep = DNA re-replication induction in SW480 cells. Potency, µM (series often up to 46.1 µM), inactives show at the highest dose re-replication activation, hits mostly activators. AID 624297. 1.8% of 340,000 active. SW480 DNA re-replication, Hoechst DNA content imaging, 48 h; note: % of control where 0% means no effect; nearly all actives have a fitted effect of over 55% in size
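Quantitative HTS format with DMSO vehicle controls; 48 hr drug incubation at 37 C, then 40 min Hoechst staining and scanning imager measurement at 405 nm excitation.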
AT treatment = potential ataxia-telangiectasia treatment; F2112 A-T fibroblasts, KAP-1 phosphorylation AlphaLISA; neocarzinostatin DNA damage 30 min before lysis; 0.19% of 320,000 active; AID 485349; Potency, µM (titrated, usually from 57.5 µM), inactives show at the top dose activation, usual class: activators; note: % of control where 0% means no effect; nearly all actives have a fitted effect of over 45% in size
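hTERT-immortalized A-T patient fibroblasts (F2112), 500 cells/well in OPTI-MEM, 1% FBS, got compounds for 60 min, then NCS for 30 min at 37C. Lysates were then assayed for phospho-KAP-1 by AlphaLISA (anti-pKAP1 donor, anti-KAP1 acceptor beads), 6 hr at 25C.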
p53 reactivation = mutant p53 re-activation in reporter cells | H1299 p53-A138V BP100-luciferase reporter, luminescence, 24 h | 0.063% of 320,000 active | Potency, µM (top dose mostly 92.2 µM), for the others: at the top dose activity change, positive = activation, most hits filed as activators; note: % of control where 0% means no effect; nearly all actives have a fitted effect of over 45% in size
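p53-null H1299 cells stably carrying temperature-sensitive p53-A138V and a BP100-luciferase reporter were pinned with compounds (4-point, 1:5 series) and held 24 hrs at 37 deg C. Luminescence was read 10 min after detection reagent.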
ELG1 genotoxic = genotoxicity induction in ELG1-luciferase HEK293T cells | HEK293T ELG1-luciferase reporter, luminescence, 16 h | 1.3% of 330,000 active | Potency, µM (top dose mostly 46 µM), inactives show at the highest dose activity change, positive = activation, actives largely listed as activators; note: % of control where 0% means no effect; nearly all actives have a fitted effect of over 60% in size
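Screening used a luciferase reporter fused to human ELG1 in HEK293T cells. Luminescence was read on a CCD plate imager after 16 hr exposure and 30 min ONE-Glo incubation.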
* hit, by the source's call; [ ] = dose if it differs, or a comment. This is a sample that favours compounds with a hit; in the whole collection about 7.1% have one here. Calls come from the whole dose curve; as a rule, active = well fitted curve in the direction sought with a large enough effect; inconclusive = small, poorly fitted or top-dose-only effect, or another doubt; inactive = no such curve, though single readings can be large; an effect the other way counts as inactive or inconclusive. Potency is the fitted concentration of half-maximal effect.

`Cc1noc(C)c1S(=O)(=O)Nc1ccc(C(C)C)cc1` gave ELG1 repair inh -0.4%, MCF10A rerep 23.1µM*, SW480 rerep inconclusive, AT treatment -4.8%, p53 reactivation 4.5% and ELG1 genotoxic -0.2%.
CC(=O)Nc1ccc2nc(NC(=O)c3cccs3)sc2c1 was read as ELG1 repair inh inconclusive, MCF10A rerep 12.4%, SW480 rerep 0.6%, AT treatment -2.2%, p53 reactivation inconclusive and ELG1 genotoxic inconclusive.
For Cc1cccc2cc(CN(Cc3ccco3)C(=O)c3ccco3)c(=O)[nH]c12 the results were ELG1 repair inh 1.0%, MCF10A rerep 8.4%, SW480 rerep 0.7%, AT treatment 8.0%, p53 reactivation -4.0% and ELG1 genotoxic -3.0%.
`O=C(CCl)Nc1ccc(N=Nc2ccccc2)cc1` gave ELG1 repair inh inconclusive, MCF10A rerep inconclusive, SW480 rerep 23.1µM*, AT treatment 4.7%, p53 reactivation inconclusive and ELG1 genotoxic -17.3%.
For Cc1ccc(C)c2[nH]c(=O)c(CN(Cc3ccco3)C(=O)Nc3ccccc3)cc12 the results were ELG1 repair inh 5.17µM*, MCF10A rerep 28.0%, SW480 rerep -0.6%[9.22 µM], AT treatment -10.1%, p53 reactivation -0.9% and ELG1 genotoxic -11.7%.
Cc1cc(C)c2nc(N3CCCN(C(=O)c4ccco4)CC3)c(C#N)cc2c1 was read as ELG1 repair inh 13.3%, MCF10A rerep inconclusive, SW480 rerep -2.5%, AT treatment 9.8%, p53 reactivation 13.1% and ELG1 genotoxic 2.2%.
`COc1ccccc1N(C)S(=O)(=O)c1ccc(C(=O)NCC(C)C)cc1` gave ELG1 repair inh inconclusive, MCF10A rerep 2.2%, SW480 rerep -5.0%, AT treatment 2.6%, p53 reactivation -4.7% and ELG1 genotoxic -6.4%.
For COc1ccccc1Nc1nn2c(=O)c3ccc(C(=O)N4CCC(C)CC4)cc3nc2s1 the results were ELG1 repair inh 14.6µM*, MCF10A rerep inconclusive, SW480 rerep 24.9%, AT treatment 2.2%, p53 reactivation 26.8% and ELG1 genotoxic -8.3%.
For Cc1cc(NC(=O)/C=C/c2ccccc2Cl)n(-c2nc3ccccc3[nH]2)n1 the results were ELG1 repair inh inconclusive, MCF10A rerep 16.4µM*, SW480 rerep inconclusive, AT treatment 16.5%, p53 reactivation inconclusive and ELG1 genotoxic 6.8%.
`Brc1ccccc1OCCN1CCCC1` gave MCF10A rerep 5.5% and SW480 rerep -3.8%.
For CCS(=O)(=O)N1CCN(C(=O)c2ccco2)CC1 the results were ELG1 repair inh 6.2%, MCF10A rerep 8.2µM*, SW480 rerep 16.7%, AT treatment 2.3%, p53 reactivation -4.1% and ELG1 genotoxic 4.4%.
For O=[N+]([O-])c1cccc(/C=N/Nc2nc(NCc3ccccc3)nc(N3CCOCC3)n2)c1O the results were ELG1 repair inh 20.6µM*, MCF10A rerep inconclusive, SW480 rerep -244.7%[1.84 µM], AT treatment -1.1%, p53 reactivation -2.6% and ELG1 genotoxic -15.4%.
For O=C(Nc1ccc2c(c1)OCCO2)c1cccs1 the results were ELG1 repair inh inconclusive, MCF10A rerep 8.7%, SW480 rerep 8.3%, AT treatment -7.4%, p53 reactivation inconclusive and ELG1 genotoxic 16.4µM*.
`CN(Cc1ccccc1)C(=O)c1ccc(NC(=O)Cc2ccc(NC(=O)C3CCN(C(=O)C4CCC4)CC3)cc2)cc1` gave MCF10A rerep -6.0% and SW480 rerep 10.9%.
For C/C(=N\NC(=O)c1ccccc1O)c1ccc(NC(=O)Cc2ccccc2)cc1 the results were ELG1 repair inh inconclusive, MCF10A rerep -2.2%, SW480 rerep 11.6µM*, AT treatment -1.0%, p53 reactivation inconclusive and ELG1 genotoxic 8.8%.
Screening CC(C)N(CC(N)=O)c1ccc(S(=O)(=O)N2CCCC2)cn1 returned ELG1 repair inh -0.2%, MCF10A rerep -5.0%, SW480 rerep -13.7%, AT treatment -0.8%, p53 reactivation 0.5% and ELG1 genotoxic 2.9%.
Screening CCOC(=O)/C=C1/N(C)c2ccccc2C1(C)C returned ELG1 repair inh 10.0%, MCF10A rerep -2.3%, SW480 rerep -6.3%, AT treatment 5.6%, p53 reactivation 0.7% and ELG1 genotoxic 2.4%.
For CS(=O)(=O)c1ccc(N2CCN(S(=O)(=O)c3cccs3)CC2)c([N+](=O)[O-])c1 the results were ELG1 repair inh inconclusive, MCF10A rerep 5.0%, SW480 rerep -5.5%, AT treatment -1.5%, p53 reactivation 10.1% and ELG1 genotoxic -1.6%.
COc1ccc(OCC(=O)Nc2ccc(N3CCN(C(=O)c4ccccc4)CC3)c(Cl)c2)cc1 was read as ELG1 repair inh 11.6µM*, MCF10A rerep inconclusive, SW480 rerep -6.6%, AT treatment 1.7%, p53 reactivation -8.3% and ELG1 genotoxic -20.3%.
CN(C)C(=O)N1CCC(C(=O)N2CCCC(C(=O)c3ccc(C(C)(C)C)cc3)C2)CC1 (configuration not stated) was read as ELG1 repair inh 14.6µM*, MCF10A rerep 11.3%, SW480 rerep inconclusive, AT treatment -1.5%, p53 reactivation -2.6% and ELG1 genotoxic -7.3%.
For COc1cc(/C=N/Nc2nncn2N)ccc1OCc1c(C)no[n+]1[O-] the results were ELG1 repair inh 4.3%, MCF10A rerep 18.4µM*, SW480 rerep 1.3%, AT treatment 12.2%, p53 reactivation -12.8% and ELG1 genotoxic -0.2%.
`O=C(N/N=C/c1ccncc1)c1cc(C2CC2)nc2ccccc12` gave ELG1 repair inh 13.3%, MCF10A rerep -6.2%, SW480 rerep -8.1%, AT treatment 7.5%, p53 reactivation -0.6% and ELG1 genotoxic -0.9%.
For O=C(NCC(=O)N(c1ccccc1F)C(C(=O)NC1CCCC1)c1ccncc1)c1ccco1 (configuration not stated) the results were ELG1 repair inh -3.6%, MCF10A rerep -1.2%, SW480 rerep -3.0%, AT treatment -1.9%, p53 reactivation 0.7% and ELG1 genotoxic 1.3%.
